Assay results published in the supplement of paper PMC9262897, “Low-cost anti-mycobacterial drug discovery using engineered E. coli” (Nature Communications, 2022).
Structures can show the parent of a compound that is named as a salt. ± gives the standard deviation of the averaged measurements.

How the values were obtained:
Assay in all cases: growth (OD600 after 10 h); higher = more growth (less inhibition)
[1] = tested on: E. coli TESEC Alr+ wild-type control; conditions: compound 0.1 mM; raw OD600 reference: median of DMSO wells 0.241, cell-free background 0.041
Experimental: (§1)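 TESEC Mtb Alr E. coli, or the Alr+ wild-type control, in 384-well plates with Prestwick library compounds at 0.1 mM and 1% DMSO, across arabinose induction levels of 1E3 to 1E7 nM. Growth is read as OD600 after 10 h at 37 °C in triplicate biological replicates.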

E. coli TESEC Mtb Alr [2] = conditions: compound 0.1 mM
Experimental: as §1

E. coli TESEC Mtb Asd = conditions: compound 0.1 mM
Experimental: (§2)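 TESEC E. coli strains in which the native enzyme is deleted and replaced by arabinose-inducible Mtb Asd, DapB, CysH or TrpD, each grown in its selective medium. Strains were screened against the Prestwick library at 0.1 mM and 1% DMSO in 384-well format at low and high arabinose induction. Growth is read as OD600 after 10 h in triplicate.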

E. coli TESEC Mtb DapB = conditions: compound 0.1 mM
Experimental: as §2

[3] = tested on: E. coli TESEC Alr+ wild-type control; conditions: compound 0.1 mM; raw OD600 reference: median of DMSO wells 0.49, cell-free background 0.052
Experimental: (§3)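 TESEC Mtb Alr E. coli (ΔaraC ΔtolC ΔentC Δalr ΔdadX, arabinose-inducible Mtb Alr) or the Alr+ wild-type control strain, grown in defined M9-fructose medium without D-alanine in 96-well plates with Prestwick library compounds at 0.1 mM and 1% DMSO. Low Alr induction is 0.1 µM arabinose and high induction is 10 mM arabinose.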

E. coli TESEC Mtb Alr [4] = conditions: compound 0.1 mM; remark: listed apart in the source
Experimental: as §3

[5] = arabinose 1000 nM, raw OD600 reference: median of DMSO wells 0.294, cell-free background 0.041
[6] = arabinose 10000 nM, raw OD600 reference: median of DMSO wells 0.264, cell-free background 0.041
[7] = arabinose 100000 nM, raw OD600 reference: median of DMSO wells 0.201, cell-free background 0.041
[8] = arabinose 1000000 nM, raw OD600 reference: median of DMSO wells 0.193, cell-free background 0.041
[9] = arabinose 10000000 nM, raw OD600 reference: median of DMSO wells 0.146, cell-free background 0.041
[10] = arabinose induction (level): High, raw OD600 reference: median of DMSO wells 0.331, cell-free background 0.041
[11] = arabinose induction (level): Low, raw OD600 reference: median of DMSO wells 0.417, cell-free background 0.041
[12] = arabinose induction (level): High, raw OD600 reference: median of DMSO wells […], cell-free background 0.041
[13] = arabinose induction (level): Low, raw OD600 reference: median of DMSO wells 0.227, cell-free background 0.041
[14] = arabinose 100 nM, raw OD600 reference: median of DMSO wells 0.413, cell-free background 0.052
[15] = arabinose 10000000 nM, raw OD600 reference: median of DMSO wells […], cell-free background 0.052

| Structure (SMILES) | growth [1] | growth (E. coli TESEC Mtb Alr [2]; [5]) | growth (E. coli TESEC Mtb Alr [2]; [6]) | growth (E. coli TESEC Mtb Alr [2]; [7]) | growth (E. coli TESEC Mtb Alr [2]; [8]) | growth (E. coli TESEC Mtb Alr [2]; [9]) | growth (E. coli TESEC Mtb Asd; [10]) | growth (E. coli TESEC Mtb Asd; [11]) | growth (E. coli TESEC Mtb DapB; [12]) | growth (E. coli TESEC Mtb DapB; [13]) | growth [3] | growth (E. coli TESEC Mtb Alr [4]; [14]) | growth (E. coli TESEC Mtb Alr [4]; [15]) |
| --- | --- | --- | --- | --- | --- | --- | --- | --- | --- | --- | --- | --- | --- |
| NC[C@H]1O[C@H](O[C@H]2[C@H](O[C@@H]3O[C@H](CO)[C@@H](O)[C@H]3O)[C@@H](O)[C@H](N)C[C@@H]2N)[C@H](N)[C@@H](O)[C@@H]1O [Ribostamycin sulfate salt] | 0.238 ± 0.011 | 0.286 ± 0.0099 | 0.269 ± 0.0065 | 0.182 ± 0.025 | 0.201 ± 0.015 | 0.138 ± 0.0082 | 0.37 ± 0.013 | 0.458 ± 0.012 | 0.218 ± 0.023 | 0.226 ± 0.016 | 0.549 ± 0.058 | 0.42 ± 0.011 | 0.366 ± 0.012 |
| N[C@@H](C(=O)N[C@@H]1C(=O)N2C(C(=O)O)=C(Cl)CC[C@H]12)c1ccccc1 [Loracarbef] | 0.251 ± 0.0037 | 0.318 ± 0.0031 | 0.224 ± 0.0093 | 0.211 ± 0.024 | 0.175 ± 0.0071 | 0.151 ± 0.0052 | 0.362 ± 0.016 | 0.411 ± 0.0062 | 0.226 ± 0.017 | 0.234 ± 0.014 | 0.529 ± 0.067 | 0.0487 ± 0.0051 | 0.324 ± 0.024 |
| CCOC(=O)C1=C(C)NC(C)=C(C(=O)OC)C1c1cccc([N+](=O)[O-])c1 (configuration not stated) [Nitrendipine] | 0.173 ± 0.013 | 0.224 ± 0.01 | 0.0536 ± 0.0045 | 0.165 ± 0.0036 | 0.0556 ± 0.00083 | 0.15 ± 0.0073 | 0.246 ± 0.036 | 0.4531 ± 0.0035 | 0.217 ± 0.016 | 0.215 ± 0.0092 | 0.557 ± 0.015 | 0.412 ± 0.017 | 0.221 ± 0.13 |
| O=C(NCCN1CCOCC1)c1ccc(Cl)cc1 [Moclobemide] | 0.233 ± 0.0068 | 0.287 ± 0.0083 | 0.25 ± 0.0059 | 0.225 ± 0.032 | 0.177 ± 0.013 | 0.136 ± 0.0024 | 0.323 ± 0.11 | 0.395 ± 0.14 | 0.191 ± 0.0078 | 0.217 ± 0.025 | 0.615 ± 0.038 | 0.416 ± 0.0096 | 0.338 ± 0.009 |
| CC(=O)OCC(CCn1cnc2cnc(N)nc21)COC(C)=O [Famciclovir] | 0.23 ± 0.005 | 0.288 ± 0.0069 | 0.269 ± 0.0058 | 0.184 ± 0.031 | 0.21 ± 0.021 | 0.14 ± 0.0045 | 0.284 ± 0.048 | 0.386 ± 0.039 | 0.179 ± 0.0051 | 0.199 ± 0.031 | 0.56 ± 0.17 | 0.4163 ± 0.0038 | 0.346 ± 0.0062 |
| CSc1nc2cc(Cl)c(Oc3cccc(Cl)c3Cl)cc2[nH]1 [Triclabendazole] | 0.0427 ± 0.0024 | 0.0531 ± 0.0014 | 0.0802 ± 0.002 | 0.0447 ± 0.0021 | 0.0733 ± 0.012 | 0.04873 ± 5.8e-05 | 0.0558 ± 0.0083 | 0.0583 ± 0.0045 | 0.0562 ± 0.0033 | 0.0542 ± 0.0043 | 0.0897 ± 0.0096 | 0.0864 ± 0.011 | 0.137 ± 0.014 |
| CC(=O)OCC(=O)[C@@]1(O)CC[C@H]2[C@@H]3CCC4=CC(=O)CC[C@]4(C)[C@H]3[C@@H](O)C[C@@]21C [Cortisol acetate] | 0.234 ± 0.0044 | 0.297 ± 0.016 | 0.237 ± 0.0043 | 0.184 ± 0.018 | 0.151 ± 0.0056 | 0.141 ± 0.0061 | 0.366 ± 0.052 | 0.506 ± 0.028 | 0.213 ± 0.0036 | 0.206 ± 0.011 | 0.517 ± 0.032 | 0.399 ± 0.014 | 0.289 ± 0.011 |
| CN(C)CC/C=C1/c2ccccc2Sc2ccc(Cl)cc21 [Chlorprothixene hydrochloride] | 0.0398 ± 0.0002 | 0.0409 ± 0.001 | 0.03943 ± 0.00032 | 0.04043 ± 0.00038 | 0.042 ± 0.0051 | 0.0425 ± 0.00068 | 0.0468 ± 0.00058 | 0.0472 ± 0.0011 | 0.0467 ± 0.00076 | 0.0463 ± 0.00046 | 0.157 ± 0.12 | 0.41 ± 0.0049 | 0.0664 ± 0.0082 |
| CC(=O)CC(c1ccc([N+](=O)[O-])cc1)c1c(O)c2ccccc2oc1=O (configuration not stated) [Acenocoumarol] | 0.244 ± 0.0011 | 0.298 ± 0.0045 | 0.2588 ± 0.0011 | 0.175 ± 0.0092 | 0.1675 ± 0.0012 | 0.139 ± 0.0017 | 0.26 ± 0.023 | 0.293 ± 0.051 | 0.175 ± 0.015 | 0.189 ± 0.0085 | 0.503 ± 0.0074 | 0.395 ± 0.011 | 0.323 ± 0.024 |
| CN1CCc2cccc3c2[C@H]1Cc1ccc(O)c(O)c1-3 [R(-) Apomorphine hydrochloride hemihydrate] | 0.0618 ± 0.002 | 0.292 ± 0.0093 | 0.254 ± 0.0078 | 0.181 ± 0.019 | 0.0652 ± 0.0022 | 0.14 ± 0.0033 | 0.152 ± 0.027 | 0.147 ± 0.066 | 0.16 ± 0.0062 | 0.174 ± 0.021 | 0.467 ± 0.025 | 0.407 ± 0.0077 | 0.199 ± 0.11 |
| Cc1cccc(C)c1OCC(C)N (configuration not stated) [Mexiletine hydrochloride] | 0.225 ± 0.0049 | 0.276 ± 0.0054 | 0.262 ± 0.0058 | 0.223 ± 0.038 | 0.171 ± 0.0031 | 0.143 ± 0.0056 | 0.348 ± 0.076 | 0.397 ± 0.033 | 0.2 ± 0.013 | 0.288 ± 0.071 | 0.399 ± 0.005 | 0.4 ± 0.015 | 0.352 ± 0.015 |
| CCN1CCCC(OC(=O)C(c2ccccc2)c2ccccc2)C1 (configuration not stated) [Piperidolate hydrochloride] | 0.18 ± 0.0021 | 0.264 ± 0.0065 | 0.259 ± 0.012 | 0.161 ± 0.01 | 0.157 ± 0.0096 | 0.136 ± 0.0042 | 0.176 ± 0.025 | 0.428 ± 0.14 | 0.178 ± 0.018 | 0.182 ± 0.0083 | 0.555 ± 0.023 | 0.4174 ± 0.0019 | 0.329 ± 0.011 |
| O=C(Nc1cccc2c(=O)cc(-c3nnn[nH]3)oc12)c1ccc(OCCCCc2ccccc2)cc1 [Pranlukast] | 0.23 ± 0.0033 | 0.238 ± 0.0077 | 0.196 ± 0.0094 | 0.227 ± 0.0058 | 0.144 ± 0.0097 | 0.178 ± 0.0095 | 0.236 ± 0.0051 | 0.238 ± 0.014 | 0.158 ± 0.014 | 0.195 ± 0.015 | 0.46 ± 0.0055 | 0.424 ± 0.0063 | 0.308 ± 0.013 |
| CC[C@H]1OC(=O)[C@H](C)[C@@H](O[C@H]2C[C@@](C)(OC)[C@@H](O)[C@H](C)O2)[C@H](C)[C@@H](O[C@@H]2O[C@H](C)C[C@H](N(C)C)[C@H]2O)[C@](C)(OC)C[C@@H](C)C(=O)[C@H](C)[C@@H](O)[C@]1(C)O [Clarithromycin] | 0.0414 ± 0.00036 | 0.0421 ± 0.00026 | 0.04 ± 0.00071 | 0.0426 ± 0.00059 | 0.041 ± 0.0018 | 0.0437 ± 0.0036 | 0.0608 ± 0.013 | 0.0537 ± 0.0096 | 0.061 ± 0.0028 | 0.0632 ± 0.0078 | 0.055 ± 0.00044 | 0.0576 ± 0.0015 | 0.0524 ± 0.00061 |
